Assay results from PubChem BioAssay AID743025 (Vanderbilt Specialized Chemistry Center, 2013).
Values without a mark were called inactive. Activity calls are given as the source filed them.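 How the source made its calls: active means IC50 below 10 µM at human M5 in a calcium flux test, acting as a negative modulator; inactive means the rest.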

Biological target: Muscarinic acetylcholine receptor M5 (Homo sapiens) (UniProt P08912)
Test: inhibition of ACh-evoked M5 calcium signal – cell-based, single concentration, human M5 (AID 743025)
Details: CHO-K1 hM5, ACh EC80 calcium flux, Fluo-4; at 10 µM; hits give low values

Chain of Muscarinic acetylcholine receptor M5 (Homo sapiens) (P08912 whole entry, looked up): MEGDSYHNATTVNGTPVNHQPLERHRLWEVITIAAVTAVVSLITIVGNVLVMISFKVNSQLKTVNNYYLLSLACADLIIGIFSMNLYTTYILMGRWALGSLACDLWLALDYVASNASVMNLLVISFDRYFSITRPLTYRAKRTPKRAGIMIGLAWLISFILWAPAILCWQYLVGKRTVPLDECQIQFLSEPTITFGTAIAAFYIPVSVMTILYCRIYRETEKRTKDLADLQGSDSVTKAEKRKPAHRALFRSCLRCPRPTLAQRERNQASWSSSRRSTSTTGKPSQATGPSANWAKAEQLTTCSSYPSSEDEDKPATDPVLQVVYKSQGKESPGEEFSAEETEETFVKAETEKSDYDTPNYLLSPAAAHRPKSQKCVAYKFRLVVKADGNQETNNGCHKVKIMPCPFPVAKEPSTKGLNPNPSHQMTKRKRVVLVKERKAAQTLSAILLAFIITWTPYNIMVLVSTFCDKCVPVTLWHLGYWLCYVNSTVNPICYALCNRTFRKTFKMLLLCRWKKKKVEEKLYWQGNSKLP

In the case of `O=C(Nc1ccc(Cl)cc1)N1CCN2C(=O)c3ccccc3C12c1ccccc1` (stereo unspecified), the activity remaining is reported as 78.2%.

With `COc1ccc(C23c4ccccc4C(=O)N2CCN3C(=O)c2ccc(C(F)(F)F)cc2)cc1` (stereo unspecified) the activity remaining was 48% (active).

With `O=C1c2ccccc2C2(c3ccc(Cl)cc3)NCCCN12` (stereo unspecified) the activity remaining was 70.4%.

`O=C(c1cc(Cl)cc(Cl)c1)N1CCN2C(=O)c3ccccc3C12c1ccccc1` (stereo unspecified) was tested, and the activity remaining was 5.4% (active).

For `O=C(c1cc(F)cc(F)c1)N1CCN2C(=O)c3ccccc3C12c1ccccc1` (stereo unspecified), the activity remaining was 4.21% (active).

In the case of `O=C(c1ccccc1)N1CCN2C(=O)c3ccccc3C12c1ccc(F)cc1` (stereo unspecified), the activity remaining is reported as 67.6% (active).

Molecule `COc1ccc(C23c4ccccc4C(=O)N2CCN3C(=O)c2ccc(C)cc2)cc1` (stereo unspecified) has an activity remaining of 68.4%.

`O=C(c1ccc(F)cc1)N1CCCC1c1ccccc1` (stereo unspecified) was tested, and the activity remaining was 87%.

For `O=C(c1ccc(OC(F)(F)F)cc1)N1CCN2C(=O)c3ncccc3C12c1ccccc1` (stereo unspecified), the activity remaining was 73.1%.

With `Clc1ccc(C2(c3ccccc3)CCCN2)cc1` (stereo unspecified) the activity remaining was 68.9%.

For `O=C(c1ccc(C(F)(F)F)cc1)N1CCN2C(=O)c3ccccc3C12c1ccc(F)cc1` (stereo unspecified), the activity remaining was 70.2%.

Molecule `Cc1ccc(C(=O)N2CCN3C(=O)c4ncccc4C23c2ccccc2)cc1` (stereo unspecified) has an activity remaining of 63.1%.

With `C[C@H]1CN(Cc2ccccc2)[C@]2(c3ccc(Cl)cc3)c3ccccc3C(=O)N12` the activity remaining was 73.1%.

For `O=C(Nc1ccc(Cl)cc1)N1CCCN2C(=O)c3ccccc3C12c1ccccc1` (stereo unspecified), the activity remaining was 84.5%.

`Cc1ccc(C23c4ccccc4C(=O)N2CCN3C(=O)c2ccc(C(F)(F)F)cc2)cc1` (stereo unspecified) was tested, and the activity remaining was 28.6% (active).

In the case of `O=C(c1ccc(OC(F)(F)F)cc1)N1CCN2C(=O)c3ccccc3C12c1ccc(Cl)cc1` (stereo unspecified), the activity remaining is reported as 1.2% (active).

Molecule `O=C(c1ccc(F)c(F)c1)N1CCN2C(=O)c3ncccc3C12c1ccccc1` (stereo unspecified) has an activity remaining of 66.4%.

`CN(C)c1ccc(C(=O)N2CCN3C(=O)c4ccccc4C23c2ccc(Cl)cc2)cc1` (stereo unspecified) was tested, and the activity remaining was 82.9%.

For `O=C(c1ccc(Cl)cc1)N1CCCN2C(=O)c3ccccc3C12c1ccccc1` (stereo unspecified), the activity remaining was 54% (active).

With `O=C(c1cccc(C(F)(F)F)c1)N1CCN2C(=O)c3ncccc3C12c1ccccc1` (stereo unspecified) the activity remaining was 76.6%.

In the case of `O=C(c1ccc(SC(F)(F)F)cc1)N1CCN2C(=O)c3ccccc3C12c1ccc(Cl)cc1` (stereo unspecified), the activity remaining is reported as 4.43% (active).

With `O=C(c1ccc(OC(F)(F)F)cc1)N1CCN2C(=O)c3ccccc3C12c1ccccc1` (stereo unspecified) the activity remaining was 1.8% (active).

In the case of `Cc1ccc(C23c4ccccc4C(=O)N2CCN3C(=O)c2ccc(F)cc2)cc1` (stereo unspecified), the activity remaining is reported as 14.1% (active).

For `Cc1ccc(C23c4ccccc4C(=O)N2CCN3C(=O)c2ccc(SC(F)(F)F)cc2)cc1` (stereo unspecified), the activity remaining was 10.9% (active).

In the case of `O=C(c1ccncc1)N1CCN2C(=O)c3ccccc3C12c1ccccc1` (stereo unspecified), the activity remaining is reported as 98.6%.

`O=C(c1cccnc1)N1CCN2C(=O)c3ccccc3C12c1ccc(Cl)cc1` (stereo unspecified) was tested, and the activity remaining was 82.6%.

Work on `O=C(c1ccc(Br)cc1)c1ccccc1C(=O)N1CCCN(C(=O)c2ccccc2)CC1` yielded an activity remaining of 78.1%.

Work on `Cc1ccc(C(=O)N2CCN3C(=O)c4ccccc4C23c2ccccc2)cc1` (stereo unspecified) yielded an activity remaining of 70.2%.

Molecule `O=C(c1ccc(OCc2ccccc2)cc1)N1CCN2C(=O)c3ccccc3C12c1ccccc1` (stereo unspecified) has an activity remaining of 75.1%.

`O=C(c1cccc(C(F)(F)F)c1)N1CCCN2C(=O)c3ccccc3C12c1ccc(Cl)cc1` (stereo unspecified) was tested, and the activity remaining was 78.6%.

Work on `O=C1c2ccccc2C2(c3ccccc3)Nc3ccccc3N12` (stereo unspecified) yielded an activity remaining of 81.8%.

Work on `O=C(c1ccc(F)cc1Cl)N1CCN2C(=O)c3ccccc3C12c1ccccc1` (stereo unspecified) yielded an activity remaining of 64.1%.

`Cc1ccc(C23c4ccccc4C(=O)N2CCN3C(=O)c2ccccc2)cc1` (stereo unspecified) was tested, and the activity remaining was 53.2% (active).

`CN(C)c1ccc(C(=O)N2CCN3C(=O)c4ccccc4C23c2ccccc2)cc1` (stereo unspecified) was tested, and the activity remaining was 88%.

For `O=C(c1cccs1)N1CCN2C(=O)c3ccccc3C12c1ccccc1` (stereo unspecified), the activity remaining was 79.5%.

`Cc1ccc(C23c4ccccc4C(=O)N2CCN3C(=O)c2cc(F)cc(F)c2)cc1` (stereo unspecified) was tested, and the activity remaining was 2.43% (active).
